High-throughput results from PubChem BioAssay.
Rows were chosen to be rich in hits. Some 3.8% of all compounds tested hit in one or more screens of this group.
NTMT1 inh – blocks human N-terminal methyltransferase 1 activity | 59,000 compounds, 2.5% hits | NTMT1 MTase-Glo SAH luminescence, purified enzyme | Q9BV86 | Potency, µM (doses to about 114 µM), actives largely listed as inhibitors | AID 1645870; further: nearly all actives have a fitted effect of over 65% in size
Target sequence (Q9BV86 whole entry, looked up): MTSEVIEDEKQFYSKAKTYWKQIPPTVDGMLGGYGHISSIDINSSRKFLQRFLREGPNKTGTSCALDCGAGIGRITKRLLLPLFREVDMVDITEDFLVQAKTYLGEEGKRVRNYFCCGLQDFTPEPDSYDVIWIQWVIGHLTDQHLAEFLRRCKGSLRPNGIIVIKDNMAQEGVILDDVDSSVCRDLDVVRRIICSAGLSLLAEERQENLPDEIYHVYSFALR
SKOV3 invasion – inhibitors of ovarian cancer cell adhesion and invasion in omental model; Potency, µM (titrated, usually from 45.8 µM), actives largely listed as inhibitors; SKOV3ip1-GFP adhesion/invasion on 3D omental model, fluorescence; 46,000 compounds, 0.1% hits; further: nearly all actives have a fitted effect of over 65% in size
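Primary human omental fibroblast/mesothelial 3D culture pre-formed 48 h. SKOV3ip1-GFP cells added with compounds (0.36-46 umol/L), incubated 2 h RT/16 h 37 C, fixed; GFP cells quantified at 488/509 nm.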
FH mod – Identification of activators of human fumarate hydratase by quantitative high-throughput screening; Fumarate hydratase, mitochondrial (Homo sapiens), P07954; FH coupled MDH/diaphorase resazurin fluorescence, 15 min; Potency, µM (series often up to 79.9 µM), actives largely listed as inhibitors; 54,000 compounds, 0.22% hits; AID 1347055, 2019; further: the screen sought activators but most active calls are inhibition curves; nearly all actives have a fitted effect of over 45% in size
Target sequence (P07954 whole entry, looked up): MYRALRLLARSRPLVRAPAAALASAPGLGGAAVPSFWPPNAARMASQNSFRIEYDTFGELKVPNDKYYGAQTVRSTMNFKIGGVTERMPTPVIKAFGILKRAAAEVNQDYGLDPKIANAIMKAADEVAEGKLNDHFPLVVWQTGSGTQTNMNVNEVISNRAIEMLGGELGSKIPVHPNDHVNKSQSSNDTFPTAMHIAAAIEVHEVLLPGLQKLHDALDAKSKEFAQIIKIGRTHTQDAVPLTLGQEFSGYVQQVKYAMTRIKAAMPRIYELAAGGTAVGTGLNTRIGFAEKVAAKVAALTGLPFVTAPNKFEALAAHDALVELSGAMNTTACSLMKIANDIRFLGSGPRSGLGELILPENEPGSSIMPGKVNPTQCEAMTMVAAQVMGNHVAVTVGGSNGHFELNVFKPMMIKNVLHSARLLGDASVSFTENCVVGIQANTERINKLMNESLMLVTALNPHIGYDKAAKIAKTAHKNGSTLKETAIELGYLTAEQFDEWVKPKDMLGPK
DRV1 agonist – activates human resolvin D1 receptor GPR32 | O75388 | CHO-K1 GPR32 beta-arrestin PathHunter luminescence, 90 min; zero percent set by DMSO-only wells | activation, % at 76.9 µM | 48,000 compounds, 2.5% hits | AID 1346428;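 active means activation of at least 60% and not above a set upper limit, about 1 call in 100 departs from these limits; inconclusive means activation of 40% to 60%, or above that upper limit; inactive means activation under 40%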
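Agonism was scored by beta-Gal fragment complementation (chemiluminescent read, 1 h detection at ambient temperature) reporting beta-arrestin binding to GPR32 in engineered CHO-K1 cells. Compound treatment lasted 90 min at 37 C, normalized to a DMSO basal control.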
Of the large screens only hits and unclear results are named; the others gave an inactive call; ! = repeats disagree. Unless noted, the call rests on the fitted dose curve; in most records, active means well fitted curve in the direction sought with a large enough effect; inconclusive means small, poorly fitted or top-dose-only effect, or another doubt; inactive means no such curve, though single readings can be large; an effect the other way counts as inactive or inconclusive.

Cc1nc2c(c(C)nn2-c2ccccc2)c(C)c1CCC(=O)Nc1ccc(F)cc1	none
O=C(Cn1c(-c2cccs2)cc2cc(Cl)ccc21)N1CCN(c2ccccc2F)CC1	none
Cc1cc2oc(=O)c(CC(=O)O)c(C)c2c2occ(-c3ccccc3)c12	NTMT1 inh 28µM
Cc1ccccc1C(=O)N1CCC(c2nc3ccccc3s2)CC1	DRV1 agonist inconclusive
CCc1c(CN2CCN(c3cccc(C)c3C)CC2)csc1C	none
Cc1cccc(N(CC(=O)NCCSc2ccc(Cl)cc2)S(C)(=O)=O)c1C	DRV1 agonist 103
Cc1cccc(N(CC(=O)NCCSCc2ccc(Cl)cc2)S(C)(=O)=O)c1C	NTMT1 inh inconclusive, DRV1 agonist inconclusive
CC(C)Oc1ccc(CNC(=O)Cn2nc(N3CCN(c4ccccc4)CC3)ccc2=O)cc1	NTMT1 inh 89µM, DRV1 agonist 68
Cc1nc2nncn2c(NCc2ccc(F)cc2)c1C	none
Cc1cccc(NC(=O)Cn2nc3c4ccccc4n(Cc4ccccc4)cc-3c2=O)c1	DRV1 agonist inconclusive
COC(=O)C(C)Sc1ncnc2c1c(-c1ccccc1)cn2-c1ccc(F)cc1 (stereo not drawn)	none
CCOc1ccccc1NC(=O)c1c(NC(=O)c2ccncc2)sc2c1CCC(C(C)(C)C)C2 (stereo not drawn)	DRV1 agonist 113
Cc1oc(-c2ccc(C(=O)NCCc3ccc(Cl)cc3)cc2)nc1CSc1ccccc1	none
CC1=C(C(=O)OC2CCCCCC2)C(c2ccc(Cl)cc2)CC(=O)N1 (stereo not drawn)	none
CCCCNC(=O)CSc1nc2n[nH]c(C)c2c(=N)n1-c1cccc(C)c1	NTMT1 inh inconclusive
COc1cccc(NC(=O)C2CCCN2S(=O)(=O)c2ccc3c(c2)n(C)c(=O)c(=O)n3C)c1 (stereo not drawn)	none
N#CC1=C2SCN(C3CCCCC3)CN2C(=O)CC1c1c(F)cccc1Cl (stereo not drawn)	NTMT1 inh 32µM
COc1ccc(CNC(=O)C2CCN(C(=O)c3cnn(-c4ccccc4)c3-n3cccc3)CC2)cc1	NTMT1 inh 89µM
N#CC1=C2SCN(C3CCCCC3)CN2C(=O)CC1c1ccc(F)cc1 (stereo not drawn)	NTMT1 inh 25µM, DRV1 agonist inconclusive
O=C(NCCc1csc2nc(-c3ccc(F)cc3)nn12)c1cccc(C(F)(F)F)c1	none
CCOc1ccccc1N1CC(c2nc3ccccc3n2CCOc2ccc(C(C)(C)C)cc2)CC1=O (stereo not drawn)	DRV1 agonist 73
COc1ccc(CN(CCN(C)C)c2ncccn2)cc1	none (no result: SKOV3 invasion)
CCOc1ccc(NC(=O)CC2Nc3cccc4cccc(c34)NC2=O)cc1 (stereo not drawn)	DRV1 agonist 83
Cc1ccc(Nc2c(-c3ccc(C)o3)nc3cccc(C)n23)cc1	NTMT1 inh 7.9µM, FH mod inconclusive
Cc1ccc(SCCNC(=O)CN(c2cccc(C)c2C)S(C)(=O)=O)cc1	DRV1 agonist 76
NC(=O)c1c(OCc2c(F)cc(Br)cc2F)nsc1NC(=O)NCCCCN1CCCC1	NTMT1 inh 30µM! (no result: DRV1 agonist)
Cc1ccc(Cl)cc1N1CCN(S(=O)(=O)c2ccc3c(c2)C(C(C)C)C(=O)N3)CC1 (stereo not drawn)	DRV1 agonist inconclusive
Cc1ccc(CN(C(=O)COc2cc(C)c(Cl)c(C)c2)c2ccccn2)o1	NTMT1 inh inconclusive
Cc1ccc(NC(=O)CSc2nc3ccc(NC(=O)CCc4ccccc4)cc3s2)cc1	DRV1 agonist 66
O=C(NC1CC1)c1ccc(Cn2c(SCc3ccc(F)cc3)nc3cccnc32)cc1	DRV1 agonist 63
CC1CCN(CCNC(=O)c2ccc(Cn3c(SCc4ccccc4)nc4cccnc43)cc2)CC1	NTMT1 inh inconclusive
COc1cccc(CNC(=O)C2CCN(C(=O)c3cnn(-c4ccccc4)c3-n3cccc3)CC2)c1	NTMT1 inh inconclusive
Cn1nnnc1SCCNCc1cc(Br)ccc1OCc1ccccc1Cl	FH mod inconclusive, DRV1 agonist 75
CCOc1ccccc1NC(=O)c1c(NC(=O)c2ccccc2)sc2c1CCCC2	DRV1 agonist 66
Cc1cccc(CN2CCN(CC(=O)NCCc3ccc(Cl)cc3)C2=O)c1	DRV1 agonist 75
C=C1/C(=C/C=C2\CCC[C@@]3(C)C2CCC3[C@H](C)/C=C/[C@@H](O)C2CC2)C[C@@H](O)C[C@@H]1O (stereo partly drawn)	none (no result: SKOV3 invasion, DRV1 agonist)
CCc1ccc(N=C2NC(=O)CC(C(=O)Nc3ccc(OC)cc3)S2)cc1 (stereo not drawn)	DRV1 agonist 92
Cc1ccc(OCCSc2nc(-c3ccccc3C)nc3cc(=O)[nH]n23)cc1Cl	FH mod inconclusive, DRV1 agonist inconclusive
O=C(O)CCc1nc2ccccc2[nH]1	NTMT1 inh inconclusive (no result: SKOV3 invasion)
Nc1ncnc2n[nH]c(Nc3ccc(F)cc3)c12	NTMT1 inh 50µM! (no result: SKOV3 invasion)
Nc1c(C(=O)Nc2ccc(C(F)(F)F)cc2)sc2nc(-c3cccs3)ccc12	DRV1 agonist 71
Cc1cc(OCC(=O)NCCc2nc3ccccc3[nH]2)cc(C)c1Cl	none
CCCOc1ccc(CC2C(=O)Nc3ccc(Br)cc32)cc1 (stereo not drawn)	FH mod inconclusive, DRV1 agonist 78
O=C(Nc1ccccc1)c1ccc(Cl)c(S(=O)(=O)Nc2ccccc2)c1	NTMT1 inh inconclusive, DRV1 agonist 91
COc1ccc(CC2C(=O)Nc3ccc(Br)cc32)cc1OC (stereo not drawn)	none
O=C(NCCN1CCCCC1)c1ccc(Cn2c(SCc3ccccc3)nc3cccnc32)cc1	NTMT1 inh 40µM, SKOV3 invasion inconclusive
CCc1ccc(NC(=O)c2ccc(F)c(S(=O)(=O)N(C)C3CCCCC3)c2)cc1	none
Cc1ccc(Cl)cc1NC(=O)CCn1cnc2ccccc2c1=O	none
COc1cc2ncnc(Nc3ccc(F)c(Cl)c3)c2cc1OCCCN1CCOCC1	NTMT1 inh 13µM!, DRV1 agonist 77 (no result: SKOV3 invasion)
CN(C)c1ccc(Nc2ncnc3sc4c(c23)CCCC4)cc1	NTMT1 inh inconclusive, FH mod inconclusive
Cc1ccc(C(=O)Nc2ccccc2)cc1S(=O)(=O)Nc1ccc(Br)cc1	FH mod inconclusive, DRV1 agonist inconclusive
CCCCCCCCCCCCCCCC[N+](C)(C)CCN(Cc1ccc(OC)cc1)c1ncccn1	NTMT1 inh 25µM (no result: SKOV3 invasion)
C=C(C)[C@@H]1CC[C@]2(C(=O)O)CC[C@]3(C)C(CCC4[C@@]5(C)C[C@@H](O)[C@H](O)C(C)(C)C5CC[C@]43C)C12 (stereo partly drawn)	none (no result: SKOV3 invasion, DRV1 agonist)
Cc1ccc(CSc2nc3ccc(NC(=O)COc4ccccc4)cc3s2)cc1	DRV1 agonist 74
CCOC(=O)c1[nH]c(C)c(C(=O)NCCc2ccccc2)c1C	DRV1 agonist 85
CCOc1ccc(C(=O)N2CCN(Cc3cc(=O)n4nc(-c5cccc(OC)c5)sc4n3)CC2)cc1	DRV1 agonist 74
C=CC(=O)c1ccc(CCCCCC)cc1	none (no result: NTMT1 inh, SKOV3 invasion, FH mod)
